Reference: PubChem BioAssay (NCI)
This is part of a sample that, as a whole, favours compounds with a hit. Of some 79,000 tested, about 15% had one in any assay. Activity calls are given as the source filed them. Cut-off read from the data, not from the text of the source: active = growth inhibition above about 70%; inactive = the rest.

Assays:
[1] = NCI Yeast Anticancer Drug Screen. Data for the rad52 strain (AID 147);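 note: 0% = growth of vehicle-treated control cultures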; conditions: S. cerevisiae rad52 mutant growth inhibition, hits give high values
Method in brief: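 Vehicle-treated cultures served as the reference for growth inhibition of compound-exposed yeast bearing a DNA repair mutation.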

[2] = NCI Yeast Anticancer Drug Screen. Data for the wt1 strain (AID 149);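 note: 0% = growth of vehicle-treated wt1 cultures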; conditions: S. cerevisiae wt1 strain (SPY 50644) growth inhibition, hits give high values
Method in brief: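 The wt1 strain was treated with compounds, and growth was compared with vehicle-treated cultures to give inhibition.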

[3] = NCI Yeast Anticancer Drug Screen. Data for the rad50EPP+ strain (AID 151);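 note: 0% = growth of vehicle-treated control cultures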; conditions: S. cerevisiae rad50 mutant strain, hits give high values
Method in brief: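 In this screen, rad50EPP+ yeast were exposed to compounds. Growth inhibition was scored against vehicle-treated controls.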

[4] = NCI Yeast Anticancer Drug Screen. Data for the mgt1 strain (AID 153); conditions: S. cerevisiae mgt1 mutant growth inhibition, hits give high values
Method in brief: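 mgt1 strain exposed; growth vs vehicle control recorded as inhibition.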

[5] = NCI Yeast Anticancer Drug Screen. Data for the rad50 strain (AID 155);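 note: 0% = growth of vehicle-only cultures of the same strain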; conditions: S. cerevisiae rad50 strain growth inhibition, hits give high values
Method in brief: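 Cells are treated with compound, grown, and their growth is then scored against vehicle-only cultures of the same repair-deficient yeast strain.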

[6] = NCI Yeast Anticancer Drug Screen. Data for the mec2-1 strain (AID 157); conditions: S. cerevisiae mec2-1 strain, hits give high values
Method in brief: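 Vehicle-treated cultures served as reference for growth inhibition of compound-exposed mec2-1 yeast.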

[7] = NCI Yeast Anticancer Drug Screen. Data for the rad14 strain (AID 159);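 note: 0% = growth of vehicle-treated control cultures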; conditions: S. cerevisiae rad14 strain growth inhibition, hits give high values
Method in brief: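 Readout: yeast growth inhibition, referenced to vehicle-only cultures. Strain bears a defined alteration in DNA damage repair.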

[8] = NCI Yeast Anticancer Drug Screen. Data for the sgs1 mgt1 strain (AID 161);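 note: 0% = growth of cultures given vehicle only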; conditions: S. cerevisiae sgs1 mgt1 strain, hits give high values
Method in brief: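 Read-out: growth inhibition vs vehicle controls. Cells: mutant yeast strain deficient in DNA damage repair.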

[9] = NCI Yeast Anticancer Drug Screen. Data for the CLN2oe strain (AID 163);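 note: 0% = growth of vehicle-only control cultures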; conditions: S. cerevisiae CLN2oe strain, hits give high values
Method in brief: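 Inhibition relative to vehicle-treated yeast is reported. Cells: strain with genetic alteration in cell-cycle control, grown with compound.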

[10] = NCI Yeast Anticancer Drug Screen. Data for the cln2 rad14 strain (AID 165);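 note: 0% = growth equal to vehicle treated cultures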; conditions: S. cerevisiae cln2 rad14 strain, hits give high values
Method in brief: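 Each compound was tested on cln2 rad14 yeast. Inhibition of growth was calculated against vehicle-exposed controls.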

[11] = NCI Yeast Anticancer Drug Screen. Data for the bub3 strain (AID 167); conditions: S. cerevisiae bub3 mutant strain, hits give high values
Method in brief: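 Part of a panel of yeast mutants defective in DNA damage repair or cell cycle regulation. Each strain is grown with compound, and inhibition is calculated relative to solvent-treated cultures.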

[12] = NCI Yeast Anticancer Drug Screen. Data for the wt2 strain (AID 169);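 note: 0% = growth of vehicle-treated yeast cultures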; conditions: S. cerevisiae wt2 strain growth inhibition, hits give high values
Method in brief: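 Inhibition of yeast growth was determined after compound treatment, normalised to controls receiving only vehicle.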

[13] = NCI Yeast Anticancer Drug Screen. Data for the sgs1 strain (AID 173);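 note: 0% = growth of vehicle-only control cultures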; conditions: S. cerevisiae sgs1 mutant, hits give high values
Method in brief: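 Screen format: yeast with repair or checkpoint alterations, compound exposure, growth read relative to vehicle.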

[14] = NCI Yeast Anticancer Drug Screen. Data for the mlh1 rad18 strain (AID 175); conditions: S. cerevisiae mlh1 rad18 strain growth inhibition, hits give high values
Method in brief: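 Vehicle-treated cultures served as the reference for growth inhibition in a yeast strain carrying DNA damage repair alterations exposed to each compound.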

[15] = NCI Yeast Anticancer Drug Screen. Data for the rad18 strain (AID 177); conditions: S. cerevisiae rad18 mutant growth inhibition, hits give high values
Method in brief: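 Test articles were incubated with altered yeast defective in DNA damage repair. Results are given as inhibition of growth versus vehicle.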

[16] = at 5.0 µM (retest, dose inferred, filed as 0.5)
[17] = at 50.0 µM (retest, dose inferred, filed as 5.0)

Measured: growth inhibition

CC[N+]1(C)CCC(O)(c2ccc(OC)cc2)C(C(=O)c2ccc(OC)cc2)C1 (stereo not drawn)
active: [8]; [16] 87% | [8]; [17] 95% | [10]; [16] 86% | [10]; [17] 97% | [11]; [17] 91%
inactive: [1]; at 1.2 µM -10% | [1]; at 3.7 µM -13% | [1]; at 11.0 µM -22% | [1]; at 33.0 µM -19% | [1]; at 100.0 µM -20% | [2]; at 1.2 µM -69% | [2]; at 3.7 µM -76% | [2]; at 11.0 µM -72% | [2]; at 33.0 µM -62% | [2]; at 100.0 µM -58% | [3]; at 1.2 µM -32% | [3]; at 3.7 µM -32% | [3]; at 11.0 µM -38% | [3]; at 33.0 µM -35% | [3]; at 100.0 µM -23% | [4]; at 1.2 µM -39% | [4]; at 3.7 µM -52% | [4]; at 11.0 µM -54% | [4]; at 33.0 µM -54% | [4]; at 100.0 µM -44% | [5]; at 1.2 µM -24% | [5]; at 3.7 µM -19% | [5]; [16] 24% | [5]; at 11.0 µM -37% | [5]; at 33.0 µM -21% | [5]; [17] 28% | [5]; at 50.0 µM -1.2% | [5]; at 100.0 µM -30% | [6]; at 1.2 µM -63% | [6]; at 3.7 µM -56% | [6]; [16] 7% | [6]; at 11.0 µM -69% | [6]; at 33.0 µM -61% | [6]; [17] 23% | [6]; at 50.0 µM 14.8% | [6]; at 100.0 µM -74% | [7]; at 1.2 µM 6% | [7]; at 3.7 µM 0% | [7]; at 11.0 µM -33% | [7]; at 33.0 µM -3% | [7]; at 100.0 µM -27% | [8]; at 50.0 µM -4.7% | [9]; at 1.2 µM -13% | [9]; at 3.7 µM -3% | [9]; at 11.0 µM -14% | [9]; at 33.0 µM -4% | [9]; at 100.0 µM -20% | [10]; at 50.0 µM 20.1% | [11]; at 1.2 µM -49% | [11]; at 3.7 µM -42% | [11]; [16] 35% | [11]; at 11.0 µM -61% | [11]; at 33.0 µM -52% | [11]; at 50.0 µM 8.55% | [11]; at 100.0 µM -68% | [12]; at 1.2 µM -21% | [12]; at 3.7 µM -15% | [12]; at 11.0 µM -14% | [12]; at 33.0 µM -16% | [12]; at 100.0 µM -22% | [13]; at 1.2 µM -10% | [13]; at 3.7 µM -37% | [13]; at 11.0 µM -49% | [13]; at 33.0 µM -44% | [13]; at 100.0 µM -50% | [14]; [16] 25% | [14]; [17] 29% | [14]; at 50.0 µM 6.75% | [15]; at 1.2 µM -7% | [15]; at 3.7 µM -17% | [15]; at 11.0 µM -13% | [15]; at 33.0 µM -23% | [15]; at 100.0 µM -23%
